Reference: the supplement of paper PMC3724861
This is one part of a sample in which hits are shown more often than they occur. The hit rate among all sequences tested is not known here.

tested on: T1, Caupolican (Caup) homeodomain DNA-binding domain; test: PBM E-score (8-mer, recovered from the published 9-mer minima) (E-score (dimensionless, -0.5 to 0.5)); Drosophila protein; higher = stronger relative binding preference, active = 0.31 or more
T1 sequence: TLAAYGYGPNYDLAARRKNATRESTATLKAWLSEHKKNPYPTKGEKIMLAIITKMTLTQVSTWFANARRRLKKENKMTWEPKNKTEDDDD
How it was run: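 An enrichment score, with higher meaning stronger, expresses relative binding preference for each short DNA word. The protein used was Caup's homeodomain DNA-binding domain (residues 214-303), produced by in vitro transcription and translation and tested at 100 nM on custom-designed protein binding microarrays. The 8-mer values were recovered from published 9-mer scores, each equal to the lower of its two constituent 8-mer scores.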

PBM E-score, active:
ACACGATG 0.347
CATGTCTC 0.314
AAACAACA 0.363
CGTACAAG 0.37
ATAAACAT 0.321
ACCATGTA ≥ 0.422
CATGTATA 0.418
ACACGGTA 0.327
TGATAACA 0.322
GTTGTCAA 0.339
ATATGTTA 0.338
GGTTGTAA 0.333
CATATGTA 0.334
CATGAACA 0.32
ACAACAAT 0.347
AACATGCA 0.392
CGTGTTAA ≥ 0.33
CTATGTAC 0.381
ACATACAT 0.427
ACGACAAC 0.339
AAGAACAT 0.357
TACATACA 0.415
ATATGTTG 0.324
AAACATGG 0.321
GTGTGTCA ≥ 0.312
CCATGTCA 0.398
AGAACACA ≥ 0.317
ATGTCAAA 0.359
TAATAACA 0.319
ACTTACAT 0.339

PBM E-score, inactive:
CTATTTTC 0.101
GTTAGTAA 0.177
ACGTGTTC 0.279
AAGGACTA 0.0433
ATTAGATG 0.235
ATCAAAAT 0.131
CTTCCGGA -0.173
AGTGTAAG 0.215
AAAGCCGA -0.139
AACGACAA 0.241
GAACACAC 0.217
AAGTATCC -0.0551
GCATGCAC 0.0682
AAAGATTT -0.00222
AACAAAAC 0.179
GAGAGCTC -0.215
GCGTGTCC 0.223
AGAACAAT 0.21
AAGTAGTA 0.186
CACATGCG 0.023
TGATTGCA 0.139
GATGTGTA 0.252
CTGTTTAA 0.111
CTTGCTGC -0.0454
AATCATGG 0.0994
GAATTACA 0.29
CACACCGG -0.087
ATGTAGGC 0.12
GCGTTATA -0.0159
CAATTAGA 0.0523
AATGTTTC 0.143
AACGACAG 0.164
ATCTGTAA 0.15
CGACCGCA -0.144
GAACATAA 0.282
AGAGTAGG 0.00327
GTCGTATA 0.165
CTGTGTCA 0.142
AGACAGGC -0.00368
GCACAAGA 0.0557
GACAAGGC 0.205
CTTGTTTA 0.254
GCTGTACA 0.268
ATGAGCGA -0.0133
CCAGTTCC -0.2
CTCATGGA 0.0584
AAAACAAT 0.177
ATACAAGG 0.283
CATCTTAG 0.0142
AAATATGC 0.00511
CACCCGAA -0.0428
AACATTTA 0.275
GCATGATA 0.159
CATCCCTC -0.0768
TGAGTGCA -0.0812
CGACTATC -0.0393
AATGGATA 0.0292
TCGTGAAA 0.00205
AACCCGCG -0.0635
ACACCAGT 0.101
CACTACAA 0.266
CTGACAAA 0.132
ATAACCGC 0.0257
AGGCAATA 0.0132
GGACAACC 0.169
GCAAGTAC 0.176
GACAAGTC 0.236
ACCGGGCC -0.228
AGACATAC 0.222
ACCTGTTA 0.222
TGCGACAA 0.148
ATGTAACC 0.275
AAAATGTA 0.166
ATTACACC 0.259
AGTGACAC 0.198
GTATACAC 0.249
CAGAACAG 0.0845
ACCCGGGC -0.196
GACCGCAC -0.162
CCGCATAG -0.0554
AGCGACCA -0.01
GTTCAACA 0.198
TATACAGA 0.217
CTATATTA 0.168
GAGTTATC 0.0344
AAACTCGA 0.0205
CTGACACA 0.2
ATTAGCGG -0.0813
CCGCATCC -0.16
CTATACAA 0.249
AAAATACT 0.04
CCCTGTCA 0.129
CGTTACAA 0.289
CTGTTAGA 0.105
ACAAGGTG 0.255
ACTGTAAA 0.154
AACATAGA 0.232
AGGATGAA -0.102
CTCGTGGC -0.127
CCAATGTC 0.0611
CTTACAAA 0.181
GATGTCTA 0.23
GAACAGTA 0.173
GGCAGAGA -0.188
AGTACCAA 0.128
ACATCATC 0.251
TCATTAAA 0.143
CTCTTGTA 0.299
CTCATAAA 0.05
ACAGTTCA 0.0978
AAACAACT 0.246
GCCCTAAC -0.104
AGCGTCGA 0.017
ACTGAGCA 0.0738
CACATATA 0.251
TCCTCTCA -0.0753
